Screening data deposited in PubChem BioAssay by several laboratories.
TMEM16A inh = mouse TMEM16A channel inhibition, primary screen. AID 588511. normalized B-score (activity score, 25-100; higher = stronger inhibition) at 10 µM. 310,000 tested, 1.2% active. HEK293 TMEM16A/YFP iodide influx fluorescence, ionomycin. Q8BHY3;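 active = ratio plate-corrected score three or more library SD toward inhibition, starting fluorescence score within five deviations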;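 also: score derived from kinetic fluorescence span divided by baseline fluorescence per well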
DAGLB inhibitor = blocks human DAGLB lipase activity | Q8NCG7 | HEK293T DAGLB membrane lysate, EnzChek fluorogenic substrate | inhibition, % at 5.17 µM | 340,000 tested, 0.059% active | AID 504411; in the data active = inhibition above about 34%;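 also: 0% = enzyme with vehicle and 100% = wells lacking enzyme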
Target sequence (Q8NCG7 whole entry, looked up): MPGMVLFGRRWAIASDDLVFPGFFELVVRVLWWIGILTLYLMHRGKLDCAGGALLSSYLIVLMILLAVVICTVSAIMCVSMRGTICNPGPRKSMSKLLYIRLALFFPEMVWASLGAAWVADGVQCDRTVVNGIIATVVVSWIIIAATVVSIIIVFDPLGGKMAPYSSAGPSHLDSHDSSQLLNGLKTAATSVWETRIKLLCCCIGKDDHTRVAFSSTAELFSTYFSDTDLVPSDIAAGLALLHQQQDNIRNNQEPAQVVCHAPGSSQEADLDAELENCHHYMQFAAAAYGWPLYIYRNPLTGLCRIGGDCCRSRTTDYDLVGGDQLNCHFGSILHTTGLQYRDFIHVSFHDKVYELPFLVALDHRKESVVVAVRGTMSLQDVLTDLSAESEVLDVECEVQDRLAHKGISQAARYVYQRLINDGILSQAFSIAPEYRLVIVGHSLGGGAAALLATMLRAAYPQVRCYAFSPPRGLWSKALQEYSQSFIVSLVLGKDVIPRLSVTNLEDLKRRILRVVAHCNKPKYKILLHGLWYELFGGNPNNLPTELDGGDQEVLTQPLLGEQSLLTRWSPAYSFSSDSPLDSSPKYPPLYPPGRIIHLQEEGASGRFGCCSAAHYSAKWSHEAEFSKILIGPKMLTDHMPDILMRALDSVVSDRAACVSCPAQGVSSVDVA
iPSC survival up = hiPSC single-cell survival enhancement; survival enhancement, % at 20 µM; AID 602274; ATPlite luminescence; 100% = ROCK inhibitor wells, 0% = DMSO; 360,000 tested, 0.044% active; in the data active = survival enhancement above about 18%;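 also: cells exposed to compounds for 16 hours before the ATP read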
ANO1 activ = mouse TMEM16A channel activation, primary screen; B-score at 10 µM; AID 623877; 340,000 tested, 0.3% active; HEK293 TMEM16A/YFP-H148Q/I152L, iodide quench fluorescence; stronger effect = lower value; Q8BHY3;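 active = fluorescence-ratio B-score plate-corrected deviation score at least 3 library SD below zero, with starting fluorescence score within 5 deviations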;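 also: channel opened by trigger with iodide after compound preincubation; score built on the fluorescence ratio of max minus min over baseline; more negative score means more quench and so TMEM16A activation or potentiation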
ABCB6 inh MLPCN = inhibitors of human ABC transporter ABCB6; 360,000 tested, 0.19% active; fluorescence ratio to DMSO, % at 10 µM; K562-ABCB6 porphyrin accumulation, flow cytometry, 1 h; stronger effect = lower value;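 active = fluorescence ratio to DMSO below 75%, the collection mean minus 3 SD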;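 also: signal is porphyrin accumulated inside mitochondria; 100% equals median channel fluorescence of DMSO control wells; lower ratio means ABCB6 inhibition with less porphyrin fluorescence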
The depositor's hits bear a star; i = inactive; · = no result given. Compounds with a hit are over-represented: about 1.5% of the library has one in this group of screens.

SMILES	TMEM16A inh	DAGLB inhibitor	iPSC survival up	ANO1 activ	ABCB6 inh MLPCN
Cn1c(O)c(/C=C2\C=Nc3ccccc32)c(=O)n(C)c1=O	i	-1.6	-0.5	-4.75*	101.0
COC(=O)C1=C(c2cccc(OCc3ccccc3)c2)C[C@@H]2CC[C@H]1N2C(=O)NCc1ccccc1C(F)(F)F	·	-7.1	-4.3	i	94.0
N#CC(C#N)=NNc1ccc(-n2ccc(C(F)(F)F)n2)cc1	100*	10.1	3.2	-4.62*	85.0
O=C(O)C1CC2(Cl)C(Cl)=C(Cl)C1(Cl)C2(Cl)Cl (stereo not drawn)	·	2.9	1.5	i	96.0
O=P(O)(O)COc1ccccc1O	i	0.8	1.8	i	107.0
COc1ccc2[nH]c(C)c(CCNCc3cccnc3)c2c1	·	-3.3	-0.5	i	102.0
C/C1=C\[C@@H](C)C/C=C/[C@H]2[C@@H]3O[C@]3(C)[C@@H](C)[C@H]3[C@H](Cc4c[nH]c5ccccc45)NC(=O)[C@]32C(=O)/C=C/C(=O)[C@@H]1O	100*	7.2	0.2	-10.8*	91.0
CCOc1ccc(-c2cc(C)[n+](CCc3ccc(OC)c(OC)c3)c(-c3ccc(OCC)cc3)c2)cc1	25*	2.6	-0.7	i	85.0
CCN(CC)c1ccc(N=Cc2c(O)n(-c3ccccc3C)c(=O)[nH]c2=O)cc1	i	7.0	0.1	i	110.0
CC(=O)OCC[N+](C)(C)C	i	-1.0	-2.4	-9.65*	98.0
CCOC(=O)c1c(C)n(Cc2ccccc2)c2ccc(OCC(O)Cn3nc(C)cc3C)cc12 (stereo not drawn)	100*	-1.7	4.1	i	98.0
COc1ccc(N2C(=O)NC(=O)/C(=C\c3ccc([N+](=O)[O-])s3)C2=O)cc1	i	14.1	-3.0	-6.4*	105.0
Cc1ccc(N2C(=O)NC(=O)/C(=C\c3cc(C)n(-c4sc5c(c4C#N)CCCC5)c3C)C2=O)cc1	25*	17.0	-4.1	i	103.0
Clc1ccc(C[n+]2c(-c3ccccc3)cc(-c3ccccc3)cc2-c2ccccc2)cc1	25*	4.6	-4.4	i	93.0
Cc1nn(CC(C)C)c(Cl)c1C(=O)NC1CCCCC1	·	-0.8	2.9	i	96.0
COc1ccc(-[n+]2c(-c3ccccc3)cc(-c3ccccc3)cc2-c2ccccc2)cc1	100*	·	·	·	·
CCC1(O)CCC2C3CCC4=CC(=O)CCC4C3CCC21CC (stereo not drawn)	·	-0.7	2.3	-4.79*	100.0
NC(Cc1ccc(Cl)cc1)c1csc(Nc2ccccn2)n1 (stereo not drawn)	·	·	-1.2	·	89.0
C[C@H]1OC[C@@H](C[N+](C)(C)C)O1	i	3.7	2.0	-12.6*	103.0
CCOC(=O)[C@]12Cc3cc(C)ccc3[C@H]1N(C(C)C)C(=O)c1ccccc12	·	·	-1.5	·	107.0
C[C@@H]1C[C@H]2OC(=O)C3(CO3)[C@H]2[C@H](O)[C@]2(C)C(=O)C3OC3[C@@H]12 (stereo partly drawn)	i	·	·	·	·
Cc1nc2cc([N+](=O)[O-])ccc2c(=O)n1-c1ccc(Br)cc1	i	1.7	0.0	-13.4*	93.0
Cc1cc(-c2ccccc2)cc(-c2ccccc2)[n+]1CCc1ccccc1	25*	1.1	-2.6	i	91.0
CCOC(=O)c1c(C)n(Cc2ccccc2)c2ccc(OCC(O)Cn3nc(C)nc3C)cc12 (stereo not drawn)	i	0.4	-2.3	i	93.0
COc1ccc(C(=O)CC(c2ccc3c(c2)OCO3)c2c(O)c3ccccc3oc2=O)cc1OC (stereo not drawn)	·	-3.6	0.0	·	100.0
CC(C)C(=O)c1cn(Cc2ccccc2C#N)c2ccccc12	i	-4.6	2.1	i	104.0
CN[C@@H]1C[C@@H](c2ccc(Cl)c(Cl)c2)c2ccccc21	25*	·	·	·	·
CCCCn1nnnc1C(C1CC1)N1CCC2(CC1)C(=O)NCN2c1ccccc1 (stereo not drawn)	·	·	-3.4	·	97.0
C=C1C(=O)O[C@@H]2C[C@@H](C)[C@@H]3C=CC(=O)[C@@]3(C)[C@@H](O)[C@H]12	i	1.0	81.5*	i	95.0
CN(C)P(=O)(C(Cl)=C(N1CCCCC1)N1CCCCC1)N(C)C	i	0.5	-1.2	i	99.0
